Data on nine compounds can be found in PubChem BioAssay (NCI).

This is part of a sample that, as a whole, favours compounds with a hit. Of some 83,000 tested, about 20% had one in any assay.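 96-well plates, one dose, 48 hours. Percent growth reported; active if below 10.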 Unmarked numbers belong to inactive results. Active and inactive are the calls of the source.

Among the test systems are K-562 leukemia; MDA-MB-231 breast; RXF 393 renal; SF-268 CNS; SF-295 CNS; SF-539 CNS; UACC-257 melanoma; M14 melanoma; HCT-15 colon; HT29 colon; SNB-75 CNS; SNB-19 CNS; U251 CNS; PC-3 prostate; SK-MEL-5 melanoma; UACC-62 melanoma; LOX IMVI melanoma; SK-MEL-28 melanoma; SK-MEL-2 melanoma; MALME-3M melanoma.
Holding throughout (assay): NCI-60 one-dose screen, 48 h (100 = growth as untreated, 0 = no growth, -100 = all killed)
What all share (details): 10 µM

Consider `Cc1cc2ccccc2nc1-c1ccccc1F`, for which the growth was 110% with K-562 leukemia; 112% in the test with MDA-MB-231 breast; 99% in the test with RXF 393 renal; 101% in the test on SF-268 CNS; 107% in the test with SF-295 CNS; 107% in the test on SF-539 CNS. Besides, the growth with UACC-257 melanoma is 89.6%; in the test with M14 melanoma, 108%; in the test with HCT-15 colon, 101%; in the test on HT29 colon, 119%; in the test with SNB-75 CNS, 112%; in the test on SNB-19 CNS it was 110%. Moreover, the growth in the test with U251 CNS is 91.1%; with PC-3 prostate it was 94.3%; with SK-MEL-5 melanoma, 102%; in the test on UACC-62 melanoma, 105%; in the test with LOX IMVI melanoma, 97.8%; in the test with SK-MEL-28 melanoma, 116%. The growth with SK-MEL-2 melanoma is 111%.
With `COc1ccc(-c2nc3sc(C4CC4)nn3c2/C=C2/C(=O)Nc3ccc(OC)cc32)cc1`, the growth in the test on K-562 leukemia is 74.3%; in the test on MDA-MB-231 breast, 58.4%; in the test with RXF 393 renal, 63.9%; in the test on SF-268 CNS it was 75.8%; in the test with SF-295 CNS, 82.8%; in the test on SF-539 CNS, 25.1%. Further, the growth with UACC-257 melanoma was 55.2%; in the test on M14 melanoma, 63.8%; with HCT-15 colon it was 76.9%; in the test on HT29 colon, 73.2%; in the test on SNB-75 CNS, -2.41% (active); in the test with SNB-19 CNS it was 66.8%. Further, the growth with U251 CNS was 72.8%; with PC-3 prostate, 58.1%; with SK-MEL-5 melanoma, 52.8%; with UACC-62 melanoma, 44%; in the test with LOX IMVI melanoma it was 52.1%; in the test with SK-MEL-28 melanoma it was 24.9%. The growth in the test on SK-MEL-2 melanoma is 49.6%.
With `O=C1OCC2=C1C(c1cccc(Cl)c1)c1cc3c(cc1N2CCO)CCC3` (configuration not stated), the growth with K-562 leukemia is 16.7%; in the test on MDA-MB-231 breast, -19.3% (active); with RXF 393 renal it was 34.3%; with SF-268 CNS it was 13.9%; in the test on SF-295 CNS it was -18.8% (active); with SF-539 CNS, -5.32% (active). Also, the growth was 46% in the test on UACC-257 melanoma; 8.51% (active) with M14 melanoma; 9.71% (active) in the test on HCT-15 colon; -9.18% (active) with HT29 colon; 40.5% in the test with SNB-75 CNS; 29.8% in the test on SNB-19 CNS. Further, the growth in the test on U251 CNS was 3.51% (active); in the test with PC-3 prostate, 20.4%; with SK-MEL-5 melanoma it was -8.14% (active); in the test on UACC-62 melanoma it was 26.6%; in the test with LOX IMVI melanoma, 12.6%; with SK-MEL-28 melanoma, 59.2%.
With `COc1ccc(Cn2c(C(N)=O)cc3c2-c2nc(N)ncc2CCC3)cc1`, the growth in the test with K-562 leukemia was 107%; with MDA-MB-231 breast, 88.9%; in the test with RXF 393 renal, 102%; with SF-268 CNS it was 96.8%; with SF-295 CNS it was 98.3%; with SF-539 CNS it was 95.8%. The growth with UACC-257 melanoma is 102%; with M14 melanoma, 96.7%; with HCT-15 colon, 91.1%; in the test with HT29 colon, 93.2%; in the test with SNB-75 CNS it was 97.2%; in the test with SNB-19 CNS, 102%. Besides, the growth is 99.3% in the test with U251 CNS; 99.3% in the test with PC-3 prostate; 98.7% in the test with SK-MEL-5 melanoma; 95.4% in the test on UACC-62 melanoma; 107% with LOX IMVI melanoma; 99.2% in the test with SK-MEL-28 melanoma. Besides, in the test with SK-MEL-2 melanoma, the growth is 105%.
Regarding `CCc1ccc2c(c1)N(CCO)C1=C(C(=O)OC1)C2c1cc(OC)c(OC)c(OC)c1` (configuration not stated), the growth in the test with K-562 leukemia was 10.5%; with MDA-MB-231 breast, -28% (active); with RXF 393 renal it was 53.4%; in the test on SF-268 CNS it was 21.7%; with SF-295 CNS it was -28.4% (active); with SF-539 CNS it was -9.69% (active). For the same compound, the growth in the test with UACC-257 melanoma was 50.5%; in the test with M14 melanoma it was 10.2%; with HCT-15 colon, 6.93% (active); in the test on HT29 colon, -24.2% (active); with SNB-75 CNS, 49.3%; in the test on SNB-19 CNS it was 21.7%. Moreover, the growth was 10.9% in the test on U251 CNS; 26.9% in the test on PC-3 prostate; -14.5% (active) with SK-MEL-5 melanoma; 16.2% in the test with UACC-62 melanoma; 25% with LOX IMVI melanoma; 64.5% in the test with SK-MEL-28 melanoma.
For the compound `CCN(CC)CCC(=O)Nc1cccc2c1C(=O)c1c(c(O)c3ccccc3c1O)C2=O`, the growth in the test on K-562 leukemia is 23.3%; in the test on MALME-3M melanoma, 61.6%; in the test with RXF 393 renal it was 58.4%; with SF-268 CNS it was 56.9%; with SF-295 CNS it was 25.7%; in the test on SF-539 CNS, 38%. Besides, the growth with UACC-257 melanoma is 85.6%; in the test on M14 melanoma it was 70.8%; in the test on HCT-15 colon it was 51.9%; in the test on HT29 colon, 57.5%; with SNB-75 CNS, 38%; with SNB-19 CNS it was 77.3%. Also, the growth is 64.6% in the test with U251 CNS; 45.4% with PC-3 prostate; 47.6% with SK-MEL-5 melanoma; 79.6% in the test on UACC-62 melanoma; 40.6% with LOX IMVI melanoma; 34% with SK-MEL-28 melanoma. In addition, the growth with SK-MEL-2 melanoma is 112%.
With `COc1ccc2c(c1)C(=O)c1c-2c(OCCN2CCCCC2)nc2ccc(OC)cc12`, the growth is 11.2% with K-562 leukemia; 66.5% in the test on MDA-MB-231 breast; 47.3% in the test on RXF 393 renal; 28.1% in the test on SF-268 CNS; 2.81% (active) in the test on SF-295 CNS; 20.9% in the test on SF-539 CNS. The growth was 32.3% in the test with UACC-257 melanoma; 22.9% in the test on M14 melanoma; 26.2% in the test on HCT-15 colon; 1.76% (active) with HT29 colon; 20.8% in the test with SNB-75 CNS; 32.3% in the test on SNB-19 CNS. Also, the growth in the test with U251 CNS is 12%; in the test with PC-3 prostate, 43.3%; in the test on SK-MEL-5 melanoma, 22.1%; with UACC-62 melanoma it was 20.6%; in the test on LOX IMVI melanoma it was -52.9% (active); with SK-MEL-28 melanoma, 72.3%. Also, the growth in the test on SK-MEL-2 melanoma was 7.82% (active).
Take `Cc1occc1-c1nnc(SCC(=O)c2ccc(NC(=O)CC(C)C)cc2)o1`: the growth in the test with K-562 leukemia is 86.1%; in the test on MALME-3M melanoma it was 89.8%; with MDA-MB-231 breast, 105%; in the test on SF-268 CNS it was 132%; in the test with SF-295 CNS it was 104%; in the test on SF-539 CNS it was 101%. In addition, the growth was 112% in the test on M14 melanoma; 121% in the test on HCT-15 colon; 113% with HT29 colon; 111% in the test on SNB-75 CNS; 95.8% with SNB-19 CNS; 100% with PC-3 prostate. In addition, the growth in the test on SK-MEL-5 melanoma was 94.9%; in the test with UACC-62 melanoma, 104%; in the test with LOX IMVI melanoma it was 105%; with SK-MEL-28 melanoma, 123%; in the test with SK-MEL-2 melanoma it was 90.8%.
For `O=C(Nc1ccncc1)C(=O)c1cn(S(=O)(=O)c2cc(Cl)cc(Cl)c2)c2ccccc12`, the growth in the test on K-562 leukemia is 28.5%; in the test with MDA-MB-231 breast, 63.6%; with RXF 393 renal, 75%; in the test on SF-268 CNS it was 94.3%; with SF-295 CNS, 38.2%; in the test with SF-539 CNS, 61.7%. Further, the growth in the test with UACC-257 melanoma is 69.8%; in the test on M14 melanoma it was 71.5%; in the test on HCT-15 colon, 69.5%; with HT29 colon, 42.4%; in the test with SNB-75 CNS, 59.6%; with SNB-19 CNS, 82.4%. Besides, the growth in the test with U251 CNS was 58.1%; in the test with PC-3 prostate, 63.9%; in the test with SK-MEL-5 melanoma it was 62.7%; with UACC-62 melanoma it was 57.4%; with LOX IMVI melanoma it was 48%; in the test with SK-MEL-28 melanoma it was 78.4%. Also, the growth in the test with SK-MEL-2 melanoma was 61.7%.
